Sampled rows, rich in hits. Any-hit rate of the full collection: about 0.96%.
Resorufin autofl: resorufin region autofluorescence. Compound fluorescence, resorufin region 547/598 nm, buffer; stronger effect = higher value. max dye-equivalent concentration, M. hit rate 0.04% among 59,000. AID 588
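Dye-equivalent concentration values derive from comparing each well's 547/598 nm fluorescence against resorufin standards included on every plate. Incubation was 15 min at room temperature in 100 mM Tris, pH 8.0.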
Rhodamine fluor: compound fluoresces in the rhodamine spectral region | Rhodamine-region fluorescence, 547/598 nm, Tris buffer; stronger effect = higher value | max dye-equivalent concentration, M | hit rate 0.05% among 59,000; in the data active = max dye-equivalent concentration above about 11 nM; inconclusive = between about 1.1 nM and that limit
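Compounds in 100 mM Tris buffer, pH 8.0, were incubated 15 min at room temperature, then read at 547 nm excitation and 598 nm emission. Fluorescence was normalized against a per-plate six-point rhodamine standard curve as dye-equivalent concentration.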
A647 fluor: compound autofluorescence in A647 spectral region; max dye-equivalent concentration, M; 59,000 tested, under 10 active; Compound fluorescence, A647 channel (570/671 nm), Tris buffer;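 also: values scaled relative to a standard on each plate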
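Compounds pinned into 100 mM Tris pH 8.0, 15 min at room temperature, then read with 570 nm excitation/671 nm emission filters. Fluorescence normalized to an on-plate six-point Alexa 647 standard curve, giving dye-equivalent concentration per compound concentration.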
Fluorescein fluor: fluorescein region autofluorescence | Compound autofluorescence, 480/540 nm, fluorescein-equivalent; stronger effect = higher value | hit rate 0.91% among 59,000 | max fluorescein-equivalent concentration, M | AID 593; in the data active = max fluorescein-equivalent concentration above about 10 nM; inconclusive = between about 1.1 nM and that limit
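Tris 100 mM pH 8.0; 15 min RT; CCD read, ex 480/em 540 nm. Output: fluorescein-equivalent concentration per compound concentration, from six-point dye series on each plate.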
A488 autofl: compound fluoresces in the A488 spectral region; max dye equivalency, M; compound autofluorescence, A488 spectral region, dye equivalency; Compound Type: qHTS ECL - MLSMR; hit rate 0.1% among 59,000
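Compound autofluorescence was read in 100 mM Tris pH 8.0 after 15 min at room temperature, ex 480 nm/em 540 nm. Intensities were converted to A488 dye-equivalent concentration using an on-plate six-point A488 standard curve.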
Texas Red fluor: compounds fluorescent in Texas Red spectral region | Compound fluorescence, Texas Red channel, 547/618 nm; stronger effect = higher value | max dye-equivalent concentration, M | hit rate 0.06% among 59,000; in the data active = max dye-equivalent concentration above about 10 nM; inconclusive = between about 1.1 nM and that limit
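Texas Red-region profiling: compounds in 100 mM Tris pH 8.0 were read at 547/618 nm after 15 min at room temperature. Intensities were normalized against a six-point Texas Red standard series to give dye-equivalent concentration.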
Numbers without * were called inactive; i = inactive; ? = inconclusive; ! = a repeat was not active. Unless noted, no rule for the calls is given here.

SMILES	Resorufin autofl	Rhodamine fluor	A647 fluor	Fluorescein fluor	A488 autofl	Texas Red fluor
c1ccc(CC2CCN(c3nc4ccccc4n4nnnc34)CC2)cc1	i	i	3.27e-08	?	i	i
N[C@@H](Cc1[nH]nc2ccccc12)C(=O)O	i	i	2.3e-09	1.14e-08M*	i	i
CC(=Nc1ccc(O)cc1)c1sc2ccccc2c1O	i	i	4.7e-09	1e-07M*	?	?
N#C[C@@H](Cc1ccc(O)c(O)c1)C(=O)N1CCc2ccccc21	i	i	2.21e-08	?	i	i
N[C@@H](C(=O)O)[C@@H]1C[C@H]1C(=O)O	i	i	1.8e-09	?	i	i
Oc1cc(O)cc(/C=C\c2ccc(O)c(O)c2)c1	i	i	1e-09	?	i	i
O=C1c2cccc3c(N4CCCCC4)ccc(c23)C(=O)N1c1ccccn1	i	i	2.3e-09	2.66e-07M*	1.34e-08M*	i
CO[C@@]12C[C@@H](COC(=O)c3cncc(Br)c3)CN(C)[C@H]1Cc1cn(C)c3cccc2c13	i	i	1e-09	2.53e-08M*!	i	i
[N-]=[N+]=Nc1ccc(C(=O)CSC[C@@H](NC(=O)CC[C@@H](N)C(=O)O)C(=O)NCC(=O)O)cc1	i	i	1.3e-09	?	i	?
CCCn1c(=C(C#N)C#N)s/c(=C2\C=Cc3ccccc3N2CC)c1=O	?	?	9.4e-09	2.1e-08M*	i	?
CN(C)Cc1ccccc1-c1nccc(NCc2cccs2)n1	i	i	1.5e-09	1.09e-08M*	i	i
COCCn1c(=O)c(-c2cccc(C#N)c2)nc2cnc(Nc3ccccc3)nc21	i	i	1.88e-08	?	i	i
CCCCCCCCCCCCCCCCCC(=O)NC[C@@H](COP(=O)([O-])OCC[N+](C)(C)C)OCC	i	i	1.2e-08	i	i	?
Cc1ccc([C@@H]2C3COCC=C3C(C#N)=C(N)C2(C#N)C#N)o1 (stereo partly drawn)	i	i	1.94e-08	1.16e-08M*	i	i
N#CC(C(=O)NC1CCCCC1)c1nc2ccccc2nc1N1CCN(c2ccc(F)cc2)CC1 (stereo not drawn)	i	i	3e-09	3.52e-07M*	2.01e-08M*	i
CCN1C(=O)/C(=C/N2CCc3ccccc32)SC1=S	i	i	1.28e-08	2.17e-07M*	1.27e-08M*	i
CCNc1ncc2nc(-c3cn(C)c4ccccc34)c(=O)n(-c3ccccc3)c2n1	i	i	5.4e-09	1.13e-08M*	i	i
OC[C@@H]1NC[C@@H](O)[C@H]1O	i	i	1.1e-09	i	i	i
CC[C@H](C)[C@@H]1O[C@]2(CC[C@@H]1C)C[C@H]1C[C@H](CC=C(C)[C@@H](O[C@H]3C[C@H](OC)[C@H](O[C@H]4C[C@H](OC)[C@H](O)[C@H](C)O4)[C@H](C)O3)[C@@H](C)C=CC=C3CO[C@@H]4[C@@H](O)C(C)=C[C@H](C(=O)O1)[C@@]34O)O2	i	i	1.2e-09	i	i	i
CN(C)c1ccc(N=Cc2nc(-c3ccccc3)oc2O)cc1	i	i	1e-09	4.5e-08M*	?	i
CCCCCCCCCCCCC/C=C\[C@H](O)[C@H](N)CO	i	i	2.44e-08	?	i	i
N#CC1=C(N)SC(N)=C(C#N)C1c1c(Cl)cccc1Cl	i	i	8e-09	i	i	i
Cc1cc(-c2ccccc2C(=O)O)on1	i	i	1.8e-08	?	i	?
Cc1cc(=O)[nH]c(SCCOc2ccc(OC(C)C)cc2)n1	?	?	1.71e-08	2.25e-08M*	i	?
CC(=O)[C@@H]1CC[C@@H]2[C@@H]3CC=C4C[C@H](OS(=O)(=O)O)CC[C@@]4(C)[C@H]3CC[C@]21C	i	i	5.8e-09	?	i	?
COc1ccccc1NC(=O)c1cc2ccccc2o/c1=N\O	i	i	4.41e-08	?	i	i
COC(=O)N1CCC2(CCN(C(=O)Nc3ccc(OC)cc3)CC2)CC1	i	i	2.1e-08	1.54e-08M*	i	i
CCN(CC)CCN1C(=O)c2cccc3cc(N)cc(c23)C1=O	i	i	1.2e-09	3.89e-08M*	?	i

Screening results (PubChem)
